Values joined by “and” are separate entries in the source; they are usually repeats but may differ in a detail not shown here. Identical values can stand only once. Records with an inconclusive call do not appear. Where a call stands in place of a potency, no number is given. Active and inactive are the calls of the source. The call rests on the fitted dose curve; in most records, active means well fitted cell-killing curve with a large enough effect in the repeat runs; inconclusive means weak or mixed curves, or effect the other way; inactive means flat fitted curve, though single readings scatter.
Potency means the concentration at half of the fitted maximal effect.

The assay is described as follows: qHTS RealTime-Glo MT Cell Viability Assay in HepG2 cells - 40 hour (AID 1224870). Further: nearly all actives have a fitted effect of over 50% in size. As to conditions: RealTime-Glo luminescence; series mostly up to 76.8 µM; activity change, negative = cytotoxic: at the top concentration. From the text:
National Center for Advancing Translational Sciences [NCATS]
NIH Chemical Genomics Center [NCGC]
U.S. Environmental Protection Agency [EPA]
National Institutes of Environmental Health Sciences [NIEHS]
National Toxicology Program [NTP]
U.S. Food and Drug Administration [FDA]
Measure of cell viability is critical in the cell-base assay. Analysis of cell viability is necessary for the characterization of cell responses to cytotoxic drugs and environmental stress. A RealTime-Glo MT Cell Viability Assay to monitor cell viability in real time of continues cell culture during 40 hours of compound treatment was used to screen Tox21 10K library compounds in HepG2 cells. The RealTime-Glo MT Cell Viability Assay is a nonlytic, homogeneous, bioluminescent method to measure cell viability in real time using a simple, plate-based method. The assay involves adding NanoLuc luciferase and a cell-permeant prosubstrate to cells in culture. Viable cells reduce the proprietary prosubstrate to generate a substrate for NanoLuc luciferase. This substrate diffuses from cells into the surrounding culture medium, where it is rapidly used by the NanoLuc Enzyme to produce a luminescent signal. The signal correlates with the number of viable cells, making the assay well suited for cytotoxicity studies.
Tox21 Assay Protocol Summary:
The mixture of HepG2 cell suspension and reagents were dispensed at 600cells/6 ul/well in 1536-well tissue culture treated black solid bottom plates using a Multidrop dispenser. After the assay plates were incubated at a 37 C/5% CO2 incubator for 5 hours, 23 nL of compounds dissolved in DMSO, positive and negative controls was transferred to the assay plate by a pintool work station. The plates were incubated at 37 C for 40 hours. The luminescence intensity were measured at 0h, 8h, 16h, 24h, 32h and 40h time points using ViewLux plate reader during compound treatment.
(In general: qHTS replaces the single test concentration by a dilution series.)
On to `CC(C)N(C(=O)SCC(Cl)=C(Cl)Cl)C(C)C`, for which the Potency result was “inactive”.

Take `c1ccc(NNc2ccccc2)cc1`: the Potency result was “inactive”.

`CCOC(=S)S`: the Potency result was “inactive”.

For the molecule `Cc1cccc(N)c1N`, the Potency entry was “inactive”.

`CC(C)=CC1C(C(=O)OCc2coc(Cc3ccccc3)c2)C1(C)C` (stereo not given): the Potency result is “inactive”.

On to `O=P(O)(O)CCCl`, for which the Potency entry was “inactive”.

For `CCCCC(CC)COC(=O)c1ccc(C(=O)OCC(CC)CCCC)c(C(=O)OCC(CC)CCCC)c1` (stereo not given), the Potency result is “inactive”.

For the molecule `Cc1ccc(OP(=O)(Oc2ccc(C)cc2)Oc2ccc(C)cc2)cc1`, the Potency result was “inactive”.

In the case of `c1nc[nH]n1`, the Potency entry was “inactive”.

Consider `Nc1ccncc1`, for which the Potency entry is “inactive”.

As for `C=C(C)[C@H]1Cc2c(ccc3c2O[C@@H]2COc4cc(OC)c(OC)cc4[C@@H]2C3=O)O1`, the Potency was 44.2 µM (active) and 27.5 µM (active).

As to `NNC(N)=S`, the Potency entry was “inactive”.

As to `Oc1cc(Cl)ccc1Cl`, the Potency entry was “inactive”.

On to `O=[N+]([O-])c1c(Cl)c(Cl)c(Cl)c(Cl)c1Cl`, for which the Potency result was “inactive”.

As for `CCCCNC(=O)n1c(NC(=O)OC)nc2ccccc21`, the Potency entry is “inactive”.

`CC(C)C(=O)OCC(C)(C)C(OC(=O)C(C)C)C(C)C` (stereo not given): the Potency entry was “inactive”.

Turning to `C[C@]12CCC(=O)C(O)=C1CC[C@@H]1[C@@H]2CC[C@]2(C)C(=O)CC[C@@H]12`, the Potency result is “inactive”.

On to `S=C1NCCN1`, for which the Potency result was “inactive”.

As for `CC(O)CCO` (stereo not given), the Potency entry was “inactive”.

As for `CC(C)(c1cc(Cl)c(O)c(Cl)c1)c1cc(Cl)c(O)c(Cl)c1`, the Potency result is “inactive”.

As for `CCCCN(CC)c1c([N+](=O)[O-])cc(C(F)(F)F)cc1[N+](=O)[O-]`, the Potency result was “inactive”.

Consider `C1=Cc2cccc3cccc1c23`, for which the Potency entry was “inactive”.

Regarding `CCC(C)(C)c1ccc(O)cc1`, the Potency entry was “inactive”.

As to `c1cc(OCC2CO2)ccc1Cc1ccc(OCC2CO2)cc1` (stereo not given), the Potency entry is “inactive”.

With `CCN(CC)C(=O)/C(Cl)=C(\C)OP(=O)(OC)OC`, the Potency entry is “inactive”.

With `CCC(=O)O[C@H]1CC[C@H]2[C@@H]3CCC4=CC(=O)CC[C@]4(C)[C@H]3CC[C@]12C`, the Potency result is “inactive”.

Consider `CCC(C)c1ccc(O)cc1` (stereo not given), for which the Potency result was “inactive”.

Consider `O=S(=O)(Oc1ccc(Cl)cc1)c1ccc(Cl)cc1`, for which the Potency result is “inactive”.

For the molecule `CCCCCCCCOC(=O)c1ccccc1C(=O)OCCCCCCCC`, the “activity change, negative = cytotoxic” value is -2.87% (inactive).

On to `O=C(O)CC[N+](=O)[O-]`, for which the Potency entry is “inactive”.

On to `O=C(NC(=O)c1c(F)cccc1F)Nc1ccc(Cl)cc1`, for which the Potency entry was “inactive”.

As for `CCC(C)(c1ccc(O)cc1)c1ccc(O)cc1`, the Potency result was “inactive”.

As to `CCCCCCCCCCCOC(=O)c1ccccc1C(=O)OCCCCCCCCCCC`, the Potency entry was “inactive”.

For `Cc1cc(Cl)ccc1OCCCC(=O)O`, the Potency result is “inactive”.

Regarding `CCC(C)c1cc([N+](=O)[O-])cc([N+](=O)[O-])c1O` (stereo not given), the Potency result was “inactive”.

On to `CCCCCCCCC(=O)NCc1ccc(O)c(OC)c1`, for which the Potency entry was “inactive”.

As for `NC(=S)Nc1ccccc1`, the Potency result was “inactive”.

With `COC(=O)c1sccc1S(=O)(=O)NC(=O)Nc1nc(C)nc(OC)n1`, the Potency result was “inactive”.

For the molecule `O=[N+]([O-])c1ccc(O)c([N+](=O)[O-])c1`, the Potency result is “inactive”.

Take `CCOP(=S)(OCC)O/N=C(\C#N)c1ccccc1`: the Potency entry was “inactive”.

These data come from PubChem BioAssay (Tox21).
